Bioassay records (PubChem)
Sampled rows, rich in hits. Any-hit rate of the full collection: about 2.4%.
Cruzain inh Det: inhibitors of Trypanosoma cruzi cruzain with detergent; P25779; purified cruzain, Z-FR-AMC fluorescence, 0.01% Triton; Potency, µM, without a hit: max response, negative = inhibition, hits mostly inhibitors; 0.43% of 200,000 active; AID 1478;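 note: plate controls were neutral wells for no effect and buffer without enzyme for full effect; nearly all actives have a fitted effect of over 40% in size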
Target sequence (P25779 123-467 limits assumed): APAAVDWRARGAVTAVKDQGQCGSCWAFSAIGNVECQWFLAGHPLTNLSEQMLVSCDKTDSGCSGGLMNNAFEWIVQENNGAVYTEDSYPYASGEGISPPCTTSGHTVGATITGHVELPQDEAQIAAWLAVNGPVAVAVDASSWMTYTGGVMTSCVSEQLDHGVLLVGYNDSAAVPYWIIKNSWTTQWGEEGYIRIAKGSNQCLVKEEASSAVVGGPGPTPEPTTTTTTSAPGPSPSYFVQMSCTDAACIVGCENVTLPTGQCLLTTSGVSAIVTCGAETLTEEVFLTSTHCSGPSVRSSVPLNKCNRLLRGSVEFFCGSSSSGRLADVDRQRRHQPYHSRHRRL
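In this qHTS format, compounds are incubated with 1.5 nM cruzain for 15 min at room temperature before 2 uM Z-FR-AMC is added. Release of AMC is followed at 360/450 nm, and progress is taken as the 60 s fluorescence difference.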
Cruzain noTriton: inhibitors of Trypanosoma cruzi cruzain without detergent; 2.3% of 200,000 active; purified cruzain, Z-FR-AMC fluorescence, no detergent; Potency, µM, inactives show max response, negative = inhibition, hits mostly inhibitors;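 note: plate controls were enzyme without inhibitor for no effect and buffer without enzyme for full effect; nearly all actives have a fitted effect of over 40% in size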
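Purified cruzain at 1.5 nM, pre-incubated 15 min with compound at room temperature in 100 mM sodium acetate pH 5.5, 5 mM DTT, 0.00005% Triton X-100. Reaction started with 2 uM Z-FR-AMC; AMC fluorescence increase over 60 s gives rate.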
* = called active by the depositor; u = inconclusive. Calls come from the whole dose curve; as a rule, active = well fitted curve in the direction sought with a large enough effect; inconclusive = small, poorly fitted or top-dose-only effect, or another doubt; inactive = no such curve, though single readings can be large; an effect the other way counts as inactive or inconclusive. Potency is the fitted concentration of half-maximal effect.

SMILES	Cruzain inh Det	Cruzain noTriton
O=C(CS(=O)(=O)c1nc(-c2ccc(Cl)cc2)cn1-c1ccccc1)Nc1cccc(Cl)c1	u	-17%
Cc1ccc(NC(=O)CSc2nnc3nc(C)cc(C)n23)cc1	-1%	5%
COCCN(CCOC)S(=O)(=O)c1ccc(C(=O)Nc2nc(-c3ccccc3)c(C(=O)c3ccccc3)s2)cc1	0%	u
Cc1ccc(CN(C(=O)c2ccccc2Br)C2CCS(=O)(=O)C2)o1 (configuration not stated)	-2%	1%
COc1ccc(C2N3CC4(C)CN2CC(c2ccccc2)(C3)C4=O)cc1 (configuration not stated)	-1%	6%
Cc1ccc(Cn2c(C)c(CNCC(C)c3ccccc3)c(C(=O)O)c2C)cc1 (configuration not stated)	-1%	0%
CCc1ccc2[nH]c3nc(SCC(=O)NNC(=O)c4ccc(C(C)(C)C)cc4)nnc3c2c1	0%	4µM*
Cc1ccc(SCc2nc(-c3ccc(C(=O)NCc4ccccc4Cl)cc3)oc2C)cc1	-7%	u
COc1ccc(N2C(=O)C(Cl)=C(N3CCN(Cc4ccccc4)CC3)C2=O)cc1	18µM*	-29%
Cc1cccc(Nc2nc(NCC3CCCO3)nc(N)c2[N+](=O)[O-])c1 (configuration not stated)	-3%	22%
O=C(Cn1c(=O)ccc2cc(S(=O)(=O)N3CCCC3)ccc21)NCc1ccc(F)cc1	-2%	-4%
Cc1cc(C)cc(OCC(=O)Nc2ccc(-c3nc4ccccc4o3)cc2)c1	-2%	1%
COc1ccc(/C=N/Nc2ccc(C(F)(F)F)cc2[N+](=O)[O-])cc1	-4%	2%
COc1cc(OC)c(NC(=O)c2sc3nc4n(c(=O)c3c2C)CCCC4)cc1Cl	-7%	u
O=C(Nc1cccc(C(=O)N2CCN(c3cccc(Cl)c3)CC2)c1)c1nsc2ccccc12	-1%	u
Cc1ccccc1-n1nc(CO)c(C(=O)NCC(c2ccccc2)c2ccccc2)n1	-5%	3%
COc1ccc(Cl)cc1NC(=O)Cn1cccc1	0%	2%
Cc1cccc(C(=O)N2CCc3cc(-c4nc(NC(=O)Cn5nnc6ccccc6c5=O)sc4C)ccc32)c1	-4%	10µM*
O=C(CSc1nc(=O)[nH]c2c1CCCC2)NCc1ccc(F)cc1	0%	2%
CC(C)c1nn2c(=O)cc(COC(=O)c3ccc(NC(=O)C4CCCCC4)cc3)nc2s1	1%	-4%
CCC(=O)Nc1nonc1-c1nc2ccccc2n1Cc1ccccc1	-9%	1%
CCC(=O)Nc1cc(-c2cn3cccnc3n2)ccc1OC	-6%	-5%
Clc1ccccc1Cn1nnc2c(N3CCCC3)ncnc21	-5%	-15%
CCOC(=O)C1=C(C)NC(C)=C(C(=O)OCC)C1c1cccs1	-4%	7%
CCc1c(C)c2cc(Cl)c(O)c(CN3CCCCC3)c2oc1=O	32µM*	u
SMILES	Cruzain inh Det	Cruzain noTriton
O=C(Nc1ccc(Cn2cccn2)cc1)c1ccc(COc2ccc(Br)cc2)cc1	2%	13µM*
CCn1c(=N)c(C(=O)OC)cc2c(=O)n3ccccc3nc21	0.2µM*	-79%
O=C1CC(c2nc3ccccc3n2CCCCOc2ccccc2)CN1c1ccccc1Cl (configuration not stated)	-14%	u
CCOC(=O)c1c(NC(=S)NC)sc2c1CC(C)(C)SC2	-26%	-24%
Cc1ccc2c(c1)c(=O)c1c3n2CCN(C(=O)CCl)C3CC1 (configuration not stated)	16µM*	-22%
CC(NC(=O)Nc1cc(Cl)ccc1Cl)c1c(-n2cccc2)sc2c1CCCC2 (configuration not stated)	-4%	1%
CCOc1ccc(N2C(=O)C3C(c4ccccc4)=NN(c4ccccc4)C3C2=O)cc1 (configuration not stated)	-20%	20µM*
O=c1oc2ccccc2c2c1C(c1ccc(Cl)cc1)Nc1ccc3ccccc3c1-2 (configuration not stated)	0%	4µM*
COc1cccc(CNC(=O)Cc2csc3ccccc23)c1OC	-8%	6%
Cc1ccc(C)c(NC(=O)Cn2c(=O)n(Cc3nc(C)no3)c(=O)c3cc4c(cc32)OCO4)c1	-2%	20%
Cc1ccc(CNS(=O)(=O)c2ccc3[nH]c4c(c3c2)CCCCC4)cc1	-20%	-11%
O=C(CNC(=O)c1ccccc1)OCC(=O)N1c2ccccc2Sc2ccccc21	10µM*	10µM*
CCCCCCc1cc2cc(S(=O)(=O)c3ccc(F)c(Cl)c3)c(=O)oc2cc1O	-11%	20µM*
C[C@H](NC(=O)[C@@H]1C[C@H]1[C@@H](NC(=O)OCc1ccccc1)c1ccccc1)c1ccccc1	1%	16µM*
C=CCn1c(-c2cccc(Cl)c2)n[nH]c1=S	-6%	12%
CC1CN(c2c(F)c(N)c3c(=O)c(C(=O)O)cn(C4CC4)c3c2F)CC(C)N1 (configuration not stated)	-1%	-1%
COc1ccc(CNC(=O)CCCn2nc(C)c3sc4ccccc4c3c2=O)cc1OC	-5%	-22%
CCc1ccc(NC(=O)c2ccc(F)c(S(=O)(=O)N(C)C3CCCCC3)c2)cc1	-1%	-11%
Cc1ccc(NC(=O)c2cc(CN3CCOCC3)on2)cc1Cl	-1%	0%
CCc1cc2cc3c(cc2nc1SCC(=O)Nc1nccs1)OCO3	1%	20µM*
COC(=O)[C@H](Cc1ccccc1)NC(=O)O[C@@H]1Cc2cc(OC)ccc2O[C@H]1c1cccc(OC)c1	-2%	-11%
CCCCN(CCCC)CC(O)Cn1cc(/C=C/C(=O)c2ccccc2)c2ccccc21 (configuration not stated)	-7%	-1%
CCOC(=O)c1sc(NC(=O)c2cc(-c3ccc(F)cc3)on2)c(C(=O)OCC)c1C	-1%	1%
C#CCOc1c(Cl)cc(/C=N/NC(N)=S)cc1OCC	2µM*	0.63µM*
Cc1cc(NC(=O)c2ccc3c(c2)C(=O)N(C2CCCCC2)C3=O)no1	6%	6.3µM*
SMILES	Cruzain inh Det	Cruzain noTriton
CCn1ccc2cc(S(=O)(=O)N3CCC(C(=O)NCCc4ccccc4Cl)CC3)ccc21	-3%	u
Cc1ccc(S(=O)(=O)NC(=O)NCc2ccccc2)cc1	6%	11%
Cc1ccc(Cl)cc1	-4%	-1%
Cc1ccccc1NCc1ccc(O)c2ncccc12	-6%	6%
c1coc(-c2nc(-c3ccco3)c(-c3ccco3)nc2-c2ccco2)c1	7.9µM*	u
CC(NC(=O)c1ccccc1)C(=O)OCC(=O)N1c2ccccc2Sc2ccccc21 (configuration not stated)	u	-5%
COc1cc(NS(=O)(=O)c2ccc(NC(=S)NC(=O)c3sc4ccccc4c3Cl)cc2)nc(OC)n1	-6%	-7%
Cc1cccc(NC(=O)CSc2cn(CC(=O)N3CCOCC3)c3ccccc23)c1C	-4%	23%
COc1ccccc1NS(=O)(=O)c1cc([N+](=O)[O-])ccc1N/N=C/c1c[nH]c2ccccc12	6%	10µM*
CSc1cccc(NC(=O)Cn2c3ncccc3c(=O)n2-c2ccc(C)cc2)c1	-8%	u
